Drawing on PubChem BioAssay (NCI), this text covers growth for 7 compounds.

Among the test systems are HCT-15 colon; HT29 colon; SNB-75 CNS; SNB-19 CNS; U251 CNS; PC-3 prostate; SK-MEL-5 melanoma; UACC-62 melanoma; LOX IMVI melanoma; SK-MEL-28 melanoma; SK-MEL-2 melanoma; EKVX NSCLC; SN12C renal; UO-31 renal; TK-10 renal; ACHN renal; CAKI-1 renal; A498 renal; CCRF-CEM leukemia; MOLT-4 leukemia.
Holding throughout (assay): NCI-60 one-dose screen, 48 h (100 = growth as untreated, 0 = no growth, -100 = all killed)
Holding throughout (conditions): 10 µM unless noted

This is part of a sample that, as a whole, favours compounds with a hit. Of some 83,000 tested, about 20% had one in any assay.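 Note: values are percent growth. 100 is the growth of untreated cells, values between 100 and 0 indicate rising inhibition; between -100 and 0 indicates cell death.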 Unmarked numbers belong to inactive results. Calls of active or inactive are those of the source. The calls were made as follows: active = growth percent below 10; inactive = the rest.

Turning to `N=C(N)c1ccc(-c2ccc(-c3ccc(Cl)cc3Cl)s2)nc1`, the growth in the test on HCT-15 colon is -15.2% (active); with HT29 colon, 4.27% (active); in the test on SNB-75 CNS it was 92.4%; in the test with SNB-19 CNS, 56.3%; in the test on U251 CNS, -10.6% (active); in the test with PC-3 prostate, 73.2%. Besides, the growth in the test on SK-MEL-5 melanoma was 97.7%; in the test with UACC-62 melanoma it was 103%; with LOX IMVI melanoma it was -67.9% (active); in the test with SK-MEL-28 melanoma it was 116%; in the test on SK-MEL-2 melanoma, 109%; in the test with EKVX NSCLC, 93.6%. Further, the growth was 81% in the test with SN12C renal; 91.3% in the test with UO-31 renal; 122% with TK-10 renal; 74.2% in the test with ACHN renal; 39.1% in the test on CAKI-1 renal; 104% with A498 renal. The growth is 39.1% with CCRF-CEM leukemia and 13.5% in the test with MOLT-4 leukemia.
Turning to `Nc1nc(N)c2c(n1)NC(c1ccc3c(c1)OCO3)CC(c1cccc(Nc3ccncc3)c1)=N2` (stereo not given), the growth is 98.4% with HCT-15 colon; 61.3% in the test on HT29 colon; 66.9% with SNB-75 CNS; 94.5% in the test on SNB-19 CNS; 80.8% in the test on U251 CNS; 50.8% with PC-3 prostate. Moreover, the growth is 90% in the test on SK-MEL-5 melanoma; 87.6% in the test with UACC-62 melanoma; 48.5% in the test with LOX IMVI melanoma; 108% in the test with SK-MEL-28 melanoma; 86% with SK-MEL-2 melanoma; 89.1% in the test on EKVX NSCLC. Besides, the growth in the test on SN12C renal is 94.6%; in the test with UO-31 renal it was 96.1%; in the test with TK-10 renal, 99.6%; in the test on ACHN renal it was 110%; in the test on CAKI-1 renal, 78.8%; in the test on A498 renal it was 93%. Besides, the figures for the growth in the test with CCRF-CEM leukemia and with MOLT-4 leukemia were 70% and 71.2%, respectively.
Take `CCOC(=O)CCC(=O)P(=O)(O)O`: the growth was 108% in the test with HCT-15 colon; 95.9% in the test with HT29 colon; 146% with SNB-75 CNS; 92.6% in the test with SNB-19 CNS; 102% with U251 CNS; 62.8% in the test with PC-3 prostate. In addition, the growth is 104% in the test with SK-MEL-5 melanoma; 96.6% in the test on UACC-62 melanoma; 104% with LOX IMVI melanoma; 93.6% in the test on SK-MEL-28 melanoma; 104% in the test with SK-MEL-2 melanoma; 106% in the test on EKVX NSCLC. Moreover, the growth in the test on SN12C renal was 108%; in the test on UO-31 renal, 105%; with TK-10 renal it was 99.3%; in the test with ACHN renal it was 91.6%; with CAKI-1 renal it was 137%; with A498 renal, 107%. Besides, the growth with CCRF-CEM leukemia was 75.1%; in the test on MOLT-4 leukemia, 62.6%.
For `CCOC(=O)c1cc(C(=O)c2cc(OC)cc(OC)c2)n2ccccc12`, the growth with HCT-15 colon is 25.6%; with HT29 colon it was 10.1%; in the test on SNB-75 CNS, 20.5%; in the test on SNB-19 CNS it was 41.7%; in the test with U251 CNS, 38.6%; in the test with PC-3 prostate it was 40.4%. The growth with SK-MEL-5 melanoma was 27.4%; in the test with UACC-62 melanoma it was 30.9%; in the test on LOX IMVI melanoma, 38.1%; with SK-MEL-28 melanoma, 67.3%; with SK-MEL-2 melanoma, 41.7%; in the test with EKVX NSCLC it was 73.7%. Further, the growth is 66.9% in the test on SN12C renal; 62% with UO-31 renal; 55.9% in the test on TK-10 renal; 48.6% in the test with ACHN renal; 42.2% in the test on CAKI-1 renal; 28.8% in the test on A498 renal. Further, the growth in the test with CCRF-CEM leukemia was 34.6%; in the test on MOLT-4 leukemia it was 30.6%.
On to `Cc1c2cnccc2c(C)c2c1c1cc(C(=O)O)ccc1n2C`, for which the growth is 1.03% (active) in the test with HCT-15 colon; 7.11% (active) with HT29 colon; -7.4% (active) in the test with SNB-75 CNS; 2.23% (active) with SNB-19 CNS; 0.0209% (active) in the test on U251 CNS; 10.4% in the test with PC-3 prostate. For the same compound, the growth in the test on SK-MEL-5 melanoma is -84.7% (active); with UACC-62 melanoma it was -55% (active); with LOX IMVI melanoma, -27.1% (active); in the test with SK-MEL-28 melanoma, -27.4% (active); with SK-MEL-2 melanoma it was -65.5% (active); with EKVX NSCLC, 16%. For the same compound, the growth in the test with SN12C renal was 0.942% (active); in the test on UO-31 renal it was -36.5% (active); with TK-10 renal, -7.59% (active); with ACHN renal, -15% (active); in the test on CAKI-1 renal, -6.62% (active); in the test with A498 renal, -57.4% (active). The growth with CCRF-CEM leukemia was 5.53% (active); with MOLT-4 leukemia it was 1.6% (active).
`c1ccc(Cn2cc3c(c2)-c2nc(Nc4ccccc4)ncc2CC3)cc1`: the growth in the test on HCT-15 colon is 116% [100 µM]; with HT29 colon it was 117% [100 µM]; in the test on SNB-75 CNS, 63.7% [100 µM]; in the test on SNB-19 CNS it was 84.1% [100 µM]; with U251 CNS, 69.1% [100 µM]; in the test on PC-3 prostate it was 72.8% [100 µM]. For the same compound, the growth was 79.4% [100 µM] in the test on SK-MEL-5 melanoma; 82.7% [100 µM] in the test on UACC-62 melanoma; 85.6% [100 µM] in the test on LOX IMVI melanoma; 92.5% [100 µM] with SK-MEL-28 melanoma; 92.6% [100 µM] with SK-MEL-2 melanoma; 72.1% [100 µM] with EKVX NSCLC. Also, the growth was 87.8% [100 µM] in the test with SN12C renal; 93% [100 µM] with UO-31 renal; 72.8% [100 µM] in the test on TK-10 renal; 81.8% [100 µM] in the test on ACHN renal; 59.2% [100 µM] in the test on CAKI-1 renal; 105% [100 µM] in the test on A498 renal. Also, the growth in the test with CCRF-CEM leukemia is 2.85% [100 µM] (active); in the test with MOLT-4 leukemia, 107% [100 µM].
Regarding `CCCCCCCC/C=C\CCCCCCCCOc1ccc(CC(=O)NCC[N+]2(C)CCCC2)cc1`, the growth in the test on HCT-15 colon is 84.8%; with HT29 colon, 18.4%; in the test on SNB-75 CNS it was 43.4%; in the test with SNB-19 CNS it was 38%; in the test with U251 CNS, 15.1%; with PC-3 prostate, 9.45% (active). Also, the growth in the test with SK-MEL-5 melanoma was 79.5%; in the test on UACC-62 melanoma, 50.3%; in the test with LOX IMVI melanoma, 72.8%; with SK-MEL-28 melanoma, 95.9%; with SK-MEL-2 melanoma it was 103%; in the test on EKVX NSCLC, 86.1%. Also, the growth with SN12C renal was 42.5%; in the test with UO-31 renal, 93.3%; in the test with TK-10 renal, 38.5%; with ACHN renal, 84.1%; with CAKI-1 renal, 50.9%; in the test on A498 renal it was 86.4%. In addition, the growth in the test with CCRF-CEM leukemia was 29.5%; in the test with MOLT-4 leukemia it was 68.4%.
